Assay outcomes as filed in PubChem.
U2OS ROS induce: raises reactive oxygen species in U2OS cancer cells. U2OS ROS induction, H2DCF-DA fluorescence. ROS induction (% of piperlongumine), % at 10 µM. 2% of 46,000 active. AID 624156; in the data active = ROS induction above about 79%, passing the limit was not always enough;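 also: 0% = DMSO vehicle median and 100% = reference compound median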
YB-1 expr inh: YB-1 expression inhibition | U2OS, qRT-PCR YB-1 vs CDIP delta delta Cp, 16 h; hits give high values; zero = DMSO, each unit about twofold | delta delta Cp (YB-1 minus CDIP) (concentration not given with the values) | 0.37% of 30,000 active | AID 434959;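 active = delta delta Cp rounded down to an integer at or above 3, about 3 SD of DMSO wells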;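 also: higher means less YB-1 transcript or more CDIP transcript relative to DMSO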
* marks the source's active call; other numbers are inactive results; . = no result given. This is a sample that favours compounds with a hit; in the whole collection about 2.3% have one here.

SMILES	U2OS ROS induce	YB-1 expr inh
O=C1N=C(N2CCOCC2)SC1=C1CCCC1	-19	.
O=C(C1CCCN(Cc2cccc(Cl)c2)C1)N1CCCCCC1 (configuration not stated)	2	.
CC(CO)CCCC(C)(O)c1ccc(C(=O)O)cc1O (configuration not stated)	-7	-0.09
CC(=O)N1CC(C)Sc2cc(S(=O)(=O)Nc3cccc(Cl)c3)ccc21 (configuration not stated)	-3	.
Cc1nn(Cc2cccc3ccccc23)c(C)c1NC(=O)C1CC1c1ccccc1 (configuration not stated)	0	.
O=C(O)/C=C/c1ccc(N2C(=O)CC(Cc3ccccc3)C2=O)cc1 (configuration not stated)	-1	.
C[C@@H]1CCCCO[C@@H](CN(C)S(=O)(=O)c2cn(C)cn2)[C@@H](C)CN([C@H](C)CO)C(=O)c2cc(NC(=O)C3CCCCC3)ccc2O1	126*	-0.68
COc1ccc(NC(=O)N(C)C[C@H]2Oc3ccc(NC(=O)Cc4ccccc4)cc3CC(=O)N([C@@H](C)CO)C[C@@H]2C)cc1	100*	0.18
CC(C(=O)OCC(=O)c1ccccc1)N1C(=O)C2C3C=CC(C3)C2C1=O (configuration not stated)	-7	.
C[C@@H]1CN([C@H](C)CO)C(=O)c2cccc(NC(=O)c3ccc(-c4nccs4)cc3)c2O[C@H]1CN(C)Cc1ccc(C(=O)Nc2ccccc2N)cc1	95*	-0.66
Cc1ccc(S(=O)(=O)N2CCN(c3nc(NC4CCCC4)c4ccccc4n3)CC2)cc1	152*	.
COc1ccccc1-c1cc(=O)n(CC(=O)O)c2c1CCCC2	-4	.
COCCOC(=O)N1C(=O)[C@@]2(c3cc(C#CCCO)ccc31)[C@H](C(=O)N1CCc3cc(OC)c(OC)cc3C1)[C@H]1C(=O)O[C@H](c3ccccc3)[C@H](c3ccccc3)N1[C@@H]2c1ccccc1OCCO	52	-0.059
CC(C)Cc1ccc(C(C)C(=O)O)cc1 (configuration not stated)	-11	0.3
COc1cc(O)c(C(=O)CCc2ccc(OC)c(OC)c2)c(OC)c1	22	4.9*
COc1ccc([N+](=O)[O-])cc1NC(=O)C1(c2ccc(OC)c(OC)c2)CCCCC1	149*	.
C/C=C(/C)C(=O)O[C@H]1C=C(CO)C(=O)[C@H](OC(=O)/C(C)=C/CO)[C@H]1C(C)C	87*	0.092
COc1ccccc1/C=C/C=N\N1CCN(c2ccccc2)CC1	13	.
COc1ccccc1CC(=O)Nc1cc([N+](=O)[O-])ccc1OC	-8	.
CN(C)/C=N/c1nnc(SCC(=O)c2ccc(F)cc2)s1	-7	.
COc1ccc([Si](C)(C)[C@@H]2[C@@H](CC(=O)N3Cc4ccccc4C[C@H]3CO)O[C@]3(C(=O)N(C)c4c(Br)cc(C)cc43)[C@H]2C)cc1	22	-0.081
CCc1ccc(N2CC(O)(c3ccccc3)[N+]3=C2CCCC3)cc1 (configuration not stated)	-11	.
CC(=O)N(Cc1ccccc1)c1ccccn1	-8	.
CC1=C2CCC(C(=O)O)=CC2C(C(C)C)CC1 (configuration not stated)	-7	0.62
O=[N+]([O-])c1ccc(N2CCN(S(=O)(=O)c3ccc(Cl)s3)CC2)cc1NCc1ccco1	36	.
SMILES	U2OS ROS induce	YB-1 expr inh
Cn1cccc1Cc1nnc(SCC(=O)N2CCCCC2)n1CCc1ccccc1	-8	.
Cc1oc2c(c1C(=O)NC1CCCC1)C(=O)c1ccccc1C2=O	102*	0.76
COc1cccc(-c2nnc(-c3ccccc3)o2)c1	13	.
CCOC(=O)c1sc2nc(C)nc(N(C)Cc3ccccc3)c2c1C	9	.
O=C(CSc1nc2ccccc2o1)NCC12CC3CC(CC(C3)C1)C2	-2	.
C[C@H]1CN([C@@H](C)CO)C(=O)c2cccc(NC(=O)NC3CCCCC3)c2O[C@@H]1CN(C)S(=O)(=O)c1ccc(Cl)cc1	19	-0.07
Cc1ccc(CNC(=O)CSc2nc(NC3CCCCC3)c3ccccc3n2)cc1	12	.
Cc1ccc(NC(=O)CSc2nnc(-c3cccnc3)n2-c2ccc(Br)cc2)cc1F	77*	.
C[C@H](CO)N1C[C@H](C)[C@H](CN(C)Cc2ccc(Cl)c(Cl)c2)Oc2ccc(NS(=O)(=O)c3cn(C)cn3)cc2CC1=O	17	13*
CC(=O)N1Cc2ccccc2C[C@@]2(N=C(c3ccc(OCCCO)cc3)O[C@H]2c2ccccc2)C1=O	79*	0.019
Clc1ccc(OCc2nc(CSc3cccs3)no2)c(Cl)c1	-7	.
COCCOC(=O)N1C(=O)[C@@]2(c3cc(C#CCC(C(=O)OC)C(=O)OC)ccc31)[C@H](C(N)=O)[C@H]1C(=O)O[C@H](c3ccccc3)[C@H](c3ccccc3)N1[C@@H]2c1ccccc1OCCO	162*	-0.15
CC1CC(=O)c2c(ccc3c2C(=O)c2c(O[C@@H]4O[C@@H](C)[C@H](O)[C@@H](O)[C@H]4O)cccc2C3=O)C1 (some centres not stated)	-2	-0.46
COc1ccc(S(=O)(=O)N(C)C[C@@H]2OCCCC[C@@H](C)Oc3ccc(NC(=O)NC4CCCCC4)cc3C(=O)N([C@H](C)CO)C[C@@H]2C)cc1	140*	-0.0028
C[C@@H]1CCCCO[C@H](CN(C)S(=O)(=O)c2ccc(F)cc2)[C@@H](C)CN([C@H](C)CO)C(=O)c2cc(NC(=O)Nc3ccc(F)cc3)ccc2O1	54	-0.13
CCC(C(=O)NCC1CCCO1)c1ccccc1 (configuration not stated)	-6	.
C[C@H]1CN([C@@H](C)CO)C(=O)c2cccc(NC(=O)c3nc4ccccc4s3)c2O[C@H]1CN(C)Cc1ccc(Oc2ccccc2)cc1	95*	-0.15
COc1ccc([Si](C)(C)[C@H]2[C@H](CCO)O[C@@]3(C(=O)N(Cc4ccc(N5CCOC5=O)cc4)c4ccccc43)[C@@H]2C)cc1	130*	-0.48
N#C/C(=C\N1CCC(n2cccc2)CC1)S(=O)(=O)c1ccccn1	-11	.
CCCCC(CC)CSc1nc2ncccc2[nH]1 (configuration not stated)	1	.
N#CC(C(N)=S)=C1CCCC1	-13	.
O=S(=O)(c1ccccc1)N1CCN(CC(O)COc2ccc3c(c2)CCC3)CC1 (configuration not stated)	7	.
O=C(CN1C(=O)C2C3C=CC(C3)C2C1=O)OCCCc1ccccc1 (configuration not stated)	-5	.
COc1ccc([Si](C)(C)[C@@H]2[C@@H](CCO)O[C@]3(C(=O)N(Cc4ccc(NC(=O)[C@H](C)O)cc4)c4ccccc43)[C@H]2C)cc1	91*	-0.28
COC(=O)C(CC#Cc1ccc2c(c1)[C@]1(C(=O)N2)[C@H](C(=O)N2CCc3cc(OC)c(OC)cc3C2)[C@H]2C(=O)O[C@H](c3ccccc3)[C@H](c3ccccc3)N2[C@@H]1c1ccccc1OCCO)C(=O)OC	24	0.05
SMILES	U2OS ROS induce	YB-1 expr inh
COc1ccc(-c2nnc(Nc3cccc(C(F)(F)F)c3)c3ccccc23)cc1	23	-0.53
CC(=O)N(C)CCc1ccc(C)[n+]([O-])c1	-2	.
O=[N+]([O-])c1ccccc1-c1ccc(-c2nn3c(-c4ccccc4)nnc3s2)o1	174*	.
C[C@H](CO)N1C[C@H](C)[C@@H](CN(C)Cc2ccc(-c3ccccc3)cc2)Oc2ccc(NC(=O)C3CCCCC3)cc2C1=O	104*	0.11
O=C(CCS(=O)(=O)c1nc(-c2ccccc2)cc(C(F)(F)F)n1)Nc1ccc(Cl)cc1Cl	101*	.
CC(C)(C)c1cc(-c2cccs2)c(C#N)c(SCC(=O)Oc2ccccc2)n1	16	-0.36
COc1ccc(CSc2nnc3c4c5c(sc4nc(SC)n23)COC(C)(C)C5)cc1	5	.
O=C(CSCc1ccccc1)Nc1ccc(-c2nc3cccnc3s2)cc1	16	.
O=C(Cn1cnc(SCc2ccccc2)n1)Nc1cccc(C(F)(F)F)c1	-14	.
C[C@@H]1CN([C@H](C)CO)C(=O)Cc2cc(NC(=O)CCN3CCOCC3)ccc2O[C@@H]1CN(C)Cc1ccc(Oc2ccccc2)cc1	87*	-0.087
CC1CCN(S(=O)(=O)Cc2ccccc2)CC1	-10	.
